Compound activity from PubChem BioAssay.
Most compounds without a hit are left out; they make up all but 2.7% or so of the library.
Pf gametocyte: inhibitors of late stage P. falciparum gametocyte viability. P. falciparum stage V gametocytes, ATP luminescence, 24 h. inhibition, % at 10.9 µM. 150,000 tested, 0.065% active;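 active = inhibition above the mean plus 3 SD of compounds within the control limits, set per campaign, cut at about 38% in these data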
Mcl-1 Bim block: disrupts Bim peptide binding to human Mcl-1; Bead-based flow cytometry, Bim peptide-Mcl-1 binding; inhibition, % at 10 µM; 190,000 tested, 0.1% active; in the data active = inhibition above about 40%
Target sequence (Q07820 whole entry, looked up): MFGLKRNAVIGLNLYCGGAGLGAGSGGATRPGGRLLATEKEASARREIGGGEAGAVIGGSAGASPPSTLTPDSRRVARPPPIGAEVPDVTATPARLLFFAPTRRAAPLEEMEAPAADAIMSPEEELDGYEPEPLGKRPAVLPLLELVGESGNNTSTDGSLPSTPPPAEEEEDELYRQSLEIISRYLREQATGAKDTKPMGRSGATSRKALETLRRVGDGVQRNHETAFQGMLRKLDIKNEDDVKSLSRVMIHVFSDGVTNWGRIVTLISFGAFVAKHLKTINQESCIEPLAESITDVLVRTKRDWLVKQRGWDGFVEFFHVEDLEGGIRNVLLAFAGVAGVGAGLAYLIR
Mcl1 Noxa PPI: Mcl-1/Noxa interaction inhibition; 220,000 tested, 1.5% active; inhibition, % at 21.7 µM; TR-FRET Mcl-1/Noxa peptide binding, 2 h; AID 1022; Q07820;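 active = compounds that cut the protein-peptide binding signal by more than 50% relative to plate controls in a single-dose test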;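 also: His-tagged Mcl-1 with rhodamine Noxa BH3 peptide and terbium anti-His antibody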
14-3-3 Bad PPI: disrupts binding of bovine 14-3-3 zeta to phospho-Bad peptide | P63103 | TR-FRET 14-3-3zeta/Dy647-pBad peptide displacement, 1 h | inhibition, % at 21.7 µM | 220,000 tested, 0.71% active | AID 781;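 active = inhibition above about 70%, limit read from the data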
Target sequence (P63103 whole entry, looked up): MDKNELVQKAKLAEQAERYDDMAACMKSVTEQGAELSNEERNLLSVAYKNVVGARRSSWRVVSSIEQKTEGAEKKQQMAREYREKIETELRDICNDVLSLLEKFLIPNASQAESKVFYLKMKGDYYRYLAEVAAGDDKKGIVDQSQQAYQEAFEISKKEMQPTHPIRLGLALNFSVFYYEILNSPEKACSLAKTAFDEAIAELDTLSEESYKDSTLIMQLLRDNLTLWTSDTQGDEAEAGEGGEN
Mcl1-Bid inh: disrupts binding of human Mcl-1 to Bid peptide; TR-FRET Mcl-1/Bid-Dy647 peptide binding, 1536-well; 220,000 tested, 0.97% active; Q07820; inhibition, % at 21.7 µM;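 active = compounds that cut the binding signal by more than half at the single screening dose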;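 also: His-tagged Mcl-1 with europium anti-His antibody binding Bid BH3 peptide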
eIF4E 4G PPI: eIF4E/eIF4G interaction inhibition in translation initiation; P63073+Q04637; TR-FRET eIF4E-eIF4GI(517-606) binding, 2 h; inhibition, % at 21.7 µM; 220,000 tested, 0.37% active; AID 782;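 active = inhibition above about 30%, limit read from the data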
Each line names hits and unclear results; the compound was inactive in the other large screens; ! = not active in a repeat; [ ] = another dose, or the depositor's remark.

N=C(N)SCc1cn(-c2ccccc2)nc1-c1ccc(Br)cc1	14-3-3 Bad PPI 75
O=C(NCc1ccco1)c1cc2ccc(O)cc2oc1=O	Mcl1 Noxa PPI 56.0 (no result: 14-3-3 Bad PPI, eIF4E 4G PPI)
Cc1ccc(NC(=O)Cn2c(O)c(N=NC(=O)c3cc([N+](=O)[O-])ccc3O)c3ccccc32)cc1	Mcl1 Noxa PPI 50 (no result: Pf gametocyte, Mcl-1 Bim block)
CCc1ccc(C(=O)CSc2nc3cc(S(=O)(=O)N4CCOCC4)ccc3n2CC)cc1	none
S=c1[nH]nc(-c2ccco2)n1/N=C/c1ccccc1Cl	none
CCn1c(-c2cc(OC)c(OC)c(OC)c2)n[nH]c1=S	none (no result: Pf gametocyte)
CCOC(=O)c1c(-c2ccccc2)csc1NC(=O)c1ccc(S(=O)(=O)N2CCOCC2)cc1	none
CC(C)(C)n1nnnc1C(c1ccccc1)N1CCc2ccccc2C1 (configuration not stated)	none (no result: Pf gametocyte)
O=C(NC1CCCCC1)C1CCN(S(=O)(=O)N2CCCCCC2)CC1	none
COC(=O)c1ccc(Cn2nc([N+](=O)[O-])c(Br)c2C)cc1	none (no result: Mcl-1 Bim block)
COc1ccc(CN2CCN(C(=O)CN3C(=O)C4C5C=CC(C5)C4C3=O)CC2)c(OC)c1OC (configuration not stated)	none (no result: Pf gametocyte)
[O-]/C(=C(\C(=S)Nc1cccc2ccccc12)[n+]1ccccc1)c1cccs1	14-3-3 Bad PPI 84
CCOC(=O)CSc1ccc(-c2nc3ccccc3[nH]2)cn1	Mcl1 Noxa PPI 51 (no result: Pf gametocyte)
CCOc1ccccc1CN(CCc1ccc2c(c1)OCO2)Cc1ccccn1	14-3-3 Bad PPI 72 (no result: Pf gametocyte, Mcl-1 Bim block)
CN(C)C(=O)C1CCC(=O)N1Cc1cccs1 (configuration not stated)	14-3-3 Bad PPI 88.2 (no result: Pf gametocyte)
COc1ccc(-c2nc(-c3ccc(Br)o3)no2)cc1OC	Mcl1-Bid inh 56 (no result: Pf gametocyte)
O=C(NC1=C(Nc2ccc(Cl)cc2)C(=O)c2ccccc2C1=O)c1ccccc1	Mcl1 Noxa PPI 61.3
Cc1ccc(-n2sc3ccccc3c2=O)cc1S(=O)(=O)N1CCCCC1	Mcl1 Noxa PPI 54, eIF4E 4G PPI 32
CC(C)(C)c1ccc2c(c1)C(=O)c1ccccc1C2=O	none
O=C(Cc1ccc(S(=O)(=O)N2CCOCC2)s1)Nc1ccc2c(c1)CCC2	none
Oc1ccc(/C=N/N=C(c2ccccc2)c2ccccc2)c(O)c1O	Mcl1 Noxa PPI 101.2, eIF4E 4G PPI 33.4[fluorescence artefact?]
COc1ccc(C2CC(=O)Oc3c(C(CCN4CCCC(C)C4)c4ccc(N(C)C)cc4)c(OC)cc(OC)c32)cc1 (configuration not stated)	eIF4E 4G PPI 42.5 (no result: Pf gametocyte, Mcl-1 Bim block)
CN1CCN(CCCNC(=O)c2ccc(/C=C3/Sc4ccccc4N(Cc4cccc(Cl)c4)C3=O)cc2)CC1	14-3-3 Bad PPI 77.3
CCC(C)(C)n1nnnc1CN(Cc1ccc(Cl)cc1)Cc1ccco1	Mcl1-Bid inh 57 (no result: Pf gametocyte)
Nc1ccc(Sc2ccc([N+](=O)[O-])cc2)cc1	none
O=C(N/N=C/c1cccc(OC(=O)N2CCOCC2)c1)c1cccs1	none
COc1ccccc1/C=C/CN1CC(C)OC(C)C1 (configuration not stated)	14-3-3 Bad PPI 79
Cc1cc(C)c[n+](-c2nc3ccccc3nc2C(=C=[N-])C#N)c1	Mcl-1 Bim block 46! (no result: Pf gametocyte)
CCN1/C(=C2/SC(=S)N(NC(C)=O)C2=O)Sc2ccccc21	none (no result: Mcl-1 Bim block, Mcl1 Noxa PPI, 14-3-3 Bad PPI, Mcl1-Bid inh, eIF4E 4G PPI)
Cc1cc(C(=O)NC2CCCc3ccccc32)no1 (configuration not stated)	Mcl-1 Bim block 46 (no result: Pf gametocyte)
OCC1(CCOc2ccccc2)CCN(C2Cc3ccccc3C2)CC1	none
CCc1nnc(NC(=O)CN2CCN(c3ccccc3F)CC2)s1	none
Cc1ccc(OCC(=O)N/N=C/c2cccn2C)cc1	14-3-3 Bad PPI 70 (no result: Pf gametocyte)
Cc1cc(C(=O)NCC23CC4CC(CC(C4)C2)C3)c(C)o1	none (no result: Pf gametocyte)
COc1ccc(-c2nc(-c3ccc(Br)cc3)no2)c(OC)c1	eIF4E 4G PPI 32
CCN1CCN(CCNC(=O)c2ccc(/C=C3\Sc4ccccc4N(Cc4ccccc4F)C3=O)cc2)CC1	none
C=C1c2cc(C)ccc2NC(=O)N1c1ccccc1	none
CC(C)CN1CCN(Cc2cccc3cccnc23)CC1CCO (configuration not stated)	none
COC(=O)C(NC(=O)c1c(C)nn(C)c1Cl)c1ccccc1 (configuration not stated)	none
O=C(CN(c1ccccc1)S(=O)(=O)c1ccc(F)cc1)NC1CCS(=O)(=O)C1 (configuration not stated)	none
O=C(O)c1cnn2c(C(F)(F)F)cc(-c3ccco3)nc12	Mcl1-Bid inh 79
CCOC(=O)/C=C1\SCC(=O)N1CCOc1cccc(Br)c1	none (no result: Pf gametocyte)
COc1ccc(N2CCC(CNC(=S)Nc3cccc(OC)c3)C2)cc1 (configuration not stated)	Mcl1 Noxa PPI 75.2 (no result: Pf gametocyte)
O=C1c2ccccc2C(=O)N1/N=C/c1ccc(O)c(O)c1	Mcl1 Noxa PPI 71.6 (no result: Pf gametocyte)
Cc1ccccc1-n1nc(-c2cccnc2)cc1C(=O)NN	none
Cc1ccc2oc(C(Cl)(Cl)Cl)cc(=O)c2c1	none
O=C(O)CSc1nc2ccccc2n1C1CCCCC1	14-3-3 Bad PPI 84
C=CCOC(=O)/C(=C\c1ccccc1)NC(=O)c1ccc(C)cc1	Mcl1 Noxa PPI 117
COc1cc(/C=N/NC(=O)Cc2csc(N3CCOCC3)n2)cc(OC)c1O	Mcl1 Noxa PPI 58 (no result: Pf gametocyte)
Cc1ccc2nc(/C(C#N)=C\c3ccc(Oc4ccc([N+](=O)[O-])cn4)cc3)[nH]c2c1	none
CCOC(=O)c1sc(N/N=C/c2ccccc2)nc1C	none
CCC1(O)CC(C(=O)OC)=NN1C(=O)c1ccccc1 (configuration not stated)	Mcl1 Noxa PPI 64.2
O=C(NC1CCS(=O)(=O)C1)c1ccc(S(=O)(=O)N2CCCCC2)cc1 (configuration not stated)	none
O=C(Oc1cccc2c(=O)[nH]ccc12)c1ccccc1	14-3-3 Bad PPI 78
Cc1ccc(NCCC#N)cc1C	none
CC(C)CC(=O)NC(=S)N(Cc1ccccc1)Cc1ccccc1	Mcl1 Noxa PPI 56 (no result: Pf gametocyte)
Cc1ccc(S(=O)(=O)N2CCN(Cc3ccccc3C(F)(F)F)CC2)cc1	14-3-3 Bad PPI 82.5
CCC(C)NCCOCCOc1ccc(C)cc1Br (configuration not stated)	none
CCOC(=O)C1CCCN(c2c(Nc3ccc(C)c(C)c3)c(=O)c2=O)C1 (configuration not stated)	none (no result: Pf gametocyte)
CCN(CC)C(=O)CSc1nnc(-c2cccnc2)n1CCc1ccccc1	Mcl1 Noxa PPI 61.0 (no result: Pf gametocyte)
O=C1C=C(c2ccc3c(c2)oc2ccccc23)C[C@@H](c2ccc3c(c2)OCO3)C1	none (no result: Mcl-1 Bim block, Mcl1 Noxa PPI, 14-3-3 Bad PPI, Mcl1-Bid inh, eIF4E 4G PPI)
O=S1(=O)c2ccccc2N=NN1Cc1ccc(Cl)c(Cl)c1	Mcl1 Noxa PPI 77.4 (no result: Pf gametocyte)
Cc1cccc(C)c1OCC(C)N (configuration not stated)	eIF4E 4G PPI 85 (no result: Pf gametocyte, Mcl-1 Bim block)
O=C1CC(N2C(=O)/C(=C/C=C/c3ccccc3)SC2=S)C(=O)N1c1ccccc1 (configuration not stated)	none
